High-throughput results from PubChem BioAssay.
D1 agonist – Allosteric Agonists of the Human D1 Dopamine Receptor: qHTS; 360,000 tested, 1% active; HEK293 T-REx D1 cells, calcium flux, agonist mode; activation, % at 2 µM; D(1A) dopamine receptor (Homo sapiens), P21728; in the data active = activation above about 30%; also: 0% is about no effect
Target sequence (P21728 whole entry, looked up): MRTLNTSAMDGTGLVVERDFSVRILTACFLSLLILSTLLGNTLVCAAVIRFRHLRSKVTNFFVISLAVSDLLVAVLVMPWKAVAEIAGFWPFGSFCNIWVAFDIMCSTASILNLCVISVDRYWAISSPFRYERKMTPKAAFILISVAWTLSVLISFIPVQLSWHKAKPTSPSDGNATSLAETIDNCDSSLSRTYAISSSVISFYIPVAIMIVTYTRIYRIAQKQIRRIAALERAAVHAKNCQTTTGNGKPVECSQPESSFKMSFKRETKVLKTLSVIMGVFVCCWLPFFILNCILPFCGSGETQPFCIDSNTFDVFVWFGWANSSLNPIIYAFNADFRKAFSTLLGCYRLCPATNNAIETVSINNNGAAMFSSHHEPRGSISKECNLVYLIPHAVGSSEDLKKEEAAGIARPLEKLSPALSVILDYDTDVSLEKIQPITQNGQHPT
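Agonism was scored from calcium flux recorded over 180 s (1 read/s) after pintool compound addition, following a 10-cycle baseline. Cells were inducible force-coupled HEK293 TREx D1, plated overnight at 30 C and loaded with no-wash calcium dye.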
D1 PAM – Potentiators of Human D1 Dopamine Receptor: qHTS | 360,000 tested, 0.036% active | AID 504651, 2011 | HEK293 TREx D1 cells, calcium flux, dopamine EC20 potentiation | D(1A) dopamine receptor (Homo sapiens), P21728 | potentiation, % at 10 µM; in the data active = potentiation above about 30%; also: 0% is about no effect
DRD3 antagonist – qHTS of D3 Dopamine Receptor Antagonist: qHTS; D(3) dopamine receptor (Homo sapiens), P35462; D3R cells, DiscoveRx beta-arrestin luminescence, antagonist mode; stronger effect = lower value; max response, negative = inhibition, %; 360,000 tested, 2.5% active; in the data active = max response below about -50%; also: % is scaled to controls: 0 for no effect and ±100 for the full control effect
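Cells plated overnight at 1500 cells/well, then exposed to library compounds with dopamine controls for 90 minutes at 37 degrees C. DiscoveRx reagent added for 30–60 minutes at room temperature; luminescence read, quantitative HTS format.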
D3 ag – qHTS of D3 Dopamine Receptor Agonist: qHTS; D3R DiscoveRx beta-arrestin cells, luminescence, 90 min; 410,000 tested, 0.58% active; max activation, %; D(3) dopamine receptor (Homo sapiens), P35462; in the data active = max activation above about 30%; also: 0% is about no effect
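Agonist-mode cell screen: cells plated at 1500/well and incubated overnight at 37 °C, then exposed to library compounds for 90 min at 37 °C. Detection reagent was added for 30–60 min at room temperature, and luminescence was read.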
D1 antagonist – Antagonist of Human D 1 Dopamine Receptor: qHTS; HEK293 TREx D1 cells, calcium flux, dopamine EC80; stronger effect = lower value; D(1A) dopamine receptor (Homo sapiens), P21728; activity change, negative = inhibition, % at 10 µM; 360,000 tested, 3.2% active; in the data active = activity change below about -30%; also: % is scaled to controls: 0 for no effect and ±100 for the full control effect
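Tetracycline-induced HEK293 T-REx cells with force-coupled D1 receptor were loaded with a no-wash calcium dye. Compound was added after a 10 s baseline and read kinetically for 180 s; EC80 dopamine was then added and calcium flux followed another 180 s.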
An asterisk follows results filed as active; ? = inconclusive; . = not tested or not shown. Most compounds without a hit are left out; they make up all but 6.1% or so of the library.

SMILES	D1 agonist	D1 PAM	DRD3 antagonist	D3 ag	D1 antagonist
CC1(c2ccc(OC(F)F)cc2)NC(=O)N(CC(=O)Nc2ccc(OC(F)F)cc2)C1=O (stereo unspecified)	49.5*	-4.2	-15.5	-10.6	-43.0*
O=C(CCNS(=O)(=O)c1cccs1)Nc1nccs1	1.9	-5.9	11.7	-7.2	-31.9*
CCCCCCn1c(/C=C/c2ccccc2)nc2ccccc21	15.7	-5.8	.	2.6	-30.7*
C[C@@H](NC(=O)[C@@H]1Cc2ccccc2CN1)C(=O)Nc1ccc2c(c1)OCCO2	1.6	-2.0	-1.6	1.4	-1.1
Cc1ccc(NC(=O)c2c(NC(=O)C(F)(F)F)sc3c2CCCCC3)cc1	31.8*	-2.4	.	6.4	-42.1*
CCOc1ccccc1NC(=O)C1CCN(S(=O)(=O)c2ccc3c(c2)CCCN3C(C)=O)CC1	-1.0	0.2	.	9.7	-2.7
CCOc1ccccc1N(CC)C(=O)c1cc2c(=O)[nH]c3ccc(C)cc3c2s1	0.7	-0.6	.	1.8	7.6
Cc1ccccc1Cc1c(C)nc2c(C(=O)N3CCN(Cc4ccc5c(c4)OCO5)CC3)cnn2c1C	.	.	-60.4*	-4.1	.
COc1ccccc1OCC(=O)/C=C1/N(C)c2ccccc2C1(C)C	32.1*	-7.7	17.1	6.2	-49.1*
Cc1cccc(N2C(S)=C(C#N)C(=O)NC2c2cccs2)c1 (stereo unspecified)	3.4	-1.4	-19.0	-4.2	-2.6
Cc1cccc(C(=O)Nc2nnc(SCc3cc(=O)n4cccc(C)c4n3)s2)c1	0.6	-1.9	.	3.7	9.1
C/C(N)=C(/C#N)C(=O)COC(=O)c1cccc2ccccc12	3.0	-10.4	-19.9	1.1	-34.3*
CC(C)Nc1nc(NCCN2CCCC2)c2sc(-c3ccccc3)cc2n1	.	.	-64.9*	-10.5	.
CCCC(=O)N1CCC1(C)C(=O)NS(=O)(=O)c1cccc(Cl)c1 (stereo unspecified)	.	.	0.0	-5.3	.
O=C(NC(=S)NCc1ccccc1)C1CCCCC1	0.4	0.8	-53.6*	-1.5	-3.7
Cc1cc(C)c2nc(C)cc(N/N=C/c3ccc(O)cc3)c2c1	8.9	-4.5	?	-18.4	-2.0
COc1ccc(N(C)C(=O)c2cc3c(s2)-c2ccccc2OC3)c(OC)c1	2.4	-8.9	2.9	2.8	-40.1*
O=C(CCn1c(=O)c2ccccc2n(Cc2cccc(F)c2)c1=O)NCc1ccc2c(c1)OCO2	3.1	-0.1	.	0.0	8.5
FC(F)(F)c1cccc(NC(=S)NCC2COc3ccccc3O2)c1 (stereo unspecified)	12.5	-3.5	5.6	1.3	-35.1*
COc1cc(OC)c(NC(=O)CC(c2cccs2)N2Cc3ccccc3C2=O)cc1Cl (stereo unspecified)	4.8	-1.9	.	-11.4	27.4
CCN(C(=O)C1CCN(S(=O)(=O)c2c(C)noc2/C=C/c2ccc(C)cc2)CC1)c1cccc(C)c1	1.8	-2.0	.	-3.6	-4.5
Cc1cc(C)nc(/N=C(\N)Nc2cccc([N+](=O)[O-])c2)n1	34.5*	-5.1	-1.7	2.3	-6.9
Cc1ccc2c(c1)N(CC(=O)O)C(=O)CO2	2.4	-5.2	23.8	-7.3	-30.0*
COc1cc(/C=C/c2nc(C#N)c(N3CCCCCC3)o2)cc(OC)c1OC	0.7	-3.1	.	0.4	-13.4
Cc1cccc(NC(=O)[C@@H](CC(C)C)NC(=O)[C@@H]2Cc3ccccc3CN2)c1	5.4	-2.9	-23.3	-16.2	0.4
COc1ccc(CCNC(=O)c2cc(-c3ccc(C)cc3)nc3n[nH]c(-c4ccccc4)c23)cc1OC	2.8	1.1	.	73.7*	8.9
O=C(NCCc1ccccc1)c1ccc(CSc2nc3ccncc3n2Cc2ccc(F)cc2)cc1	7.5	0.6	.	-8.6	-5.4
C[C@H](NC(=O)c1nc[nH]c1C(=O)N[C@@H](CCCCNC(=O)OC(C)(C)C)C(=O)OC(C)(C)C)C(=O)OCc1ccccc1	14.4	-4.7	30.0	-5.8	19.4
Cc1nn(C)c2c1c(C(F)(F)F)cc(=O)n2C(C)C(=O)Nc1ccccc1F (stereo unspecified)	0.1	-5.8	.	2.0	-6.9
O=C(COc1ccc(/C=N/NC(=O)c2ccccc2O)cc1)Nc1ccc([N+](=O)[O-])cc1	1.6	-4.5	10.2	40.8*	-25.4
